A selection: hits, their analogues and other compounds. The true share with any hit is near 7.7%.
PD-1 reversal: activators reversing PD-1 mediated T-cell inhibition, primary screen, luminescence, primary human CD4 T cells, PD-L1 beads. CellTiter-Glo 96 h. AID 2316, 2010. 29,000 tested, under 10 active. activation, % (concentration not given with the values); call rule not given here;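 note: 0% = median vehicle wells and 100% = positive control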
NOMO-1 viab: NOMO-1 AML cell viability reduction, primary screen, STK33 inhibitor project, CellTiter-Glo luminescence; NOMO-1 AML viability, 72 h; inhibition, % (no concentration beside the values); 37,000 tested, 7.5% active; AID 2330, 2010; in the data active = inhibition above about 80%; inconclusive = no clear call, values can overlap the other calls
Shh pathway inh: Hedgehog pathway signaling inhibitors, primary screen, luminescence, Shh-LIGHT2 cells, Gli-luciferase; Shh-LIGHT2 Gli-luciferase reporter, 30 h; inhibition, % (no concentration beside the values); 22,000 tested, 2.1% active;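 active = mean inhibition across valid replicates above about 65%, limit read from the data; inconclusive = mean under the limit, yet half or more replicates past it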;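 note: pathway switched on by Shh-conditioned medium diluted 1 in 25 in low serum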
Active calls of the source: *; ? = inconclusive; / = not tested or not shown.

SMILES	PD-1 reversal	NOMO-1 viab	Shh pathway inh
C[C@H](CO)N1C[C@H](C)[C@H](CN(C)Cc2ccc(Cl)c(Cl)c2)Oc2c(NS(=O)(=O)c3ccccc3)cccc2C1=O	/	?	82.2*
CC1CCC/C=C/C(=O)c2c(O)cc(O)cc2CC(=O)O1 (configuration not stated)	-13.6	107.7*	7.3
O=C(NC1CCN(C(=O)c2c(Cl)cccc2Cl)CC1)C1CCCCC1	1.0	13.3	-70.4
COc1ccc(CN(C)C[C@@H]2Oc3ccc(NC(=O)Nc4ccc(C(F)(F)F)cc4)cc3C(=O)N([C@@H](C)CO)C[C@@H]2C)cc1	0.9	99.9*	28.4
O=C(CCc1ccccc1)c1c(O)cc(O)cc1O	0.8	-8.0	3.7
Clc1ccc(-c2nc(Sc3nc(-c4cccs4)ns3)n[nH]2)cc1	-8.4	10.6	-29.4
COc1ccc(NC(=O)Nc2ccc3c(c2)CC(=O)N([C@H](C)CO)C[C@@H](C)[C@H](CN(C)Cc2ccc(Cl)c(Cl)c2)O3)cc1	/	85.1*	0.4
COc1ccc(-c2nnc3c4ccccc4c(C)nn23)cc1S(=O)(=O)N1CCN(C)CC1	1.1	2.5	/
CC(=O)OC1CCC2C3CCc4cc(O)ccc4C3CCC12C (configuration not stated)	/	99.4*	?
O=C(NCCNc1ccc(C(F)(F)F)cc1[N+](=O)[O-])c1cccc(Br)c1	1.9	10.4	/
CC(=O)OCC1(C)CC2[C@]3(CO[C@@]24CCC2[C@@]5(C)CC[C@H](O[C@@H]6OC[C@@H](O)[C@H](O)[C@H]6O)[C@@](C)(CO)C5CC[C@@]2(C)[C@]4(C)C[C@H]3O)[C@@H](O)C1 (some centres not stated)	-6.3	122.9*	76.0*
CC(=O)O[C@@]1(C)C[C@@H](OC(=O)/C=C/c2ccc(O)cc2)[C@@H]2C(C(=O)O)=COC(O[C@@H]3O[C@H](CO)[C@@H](O)[C@H](O)[C@H]3O)[C@@H]21 (some centres not stated)	-0.5	-11.0	-10.8
Cc1ccc(S(=O)(=O)Nc2ccc3c(c2)CC(=O)N([C@H](C)CO)C[C@@H](C)[C@H](CN(C)Cc2ccc(Cl)c(Cl)c2)O3)cc1	0.0	59.3	-16.3
Cc1cccnc1NC(=S)Nc1ccc(S(N)(=O)=O)cc1	/	14.5	/
O=C(OCCn1ncc2ccccc2c1=O)c1cccs1	-0.6	33.6	-50.8
CC1(C)CCC(C)(C)c2cc(C(=O)Nc3ccc(C(=O)O)cc3)ccc21	/	46.7	?
CCOc1ccccc1NC(=O)c1ccccc1N(C)S(=O)(=O)c1ccc(C)cc1	/	45.6	/
Cc1cc(C(=O)CSc2ncn[nH]2)c(C)n1-c1cc(Cl)ccc1Cl	/	15.4	/
c1ccc(Cc2ccc[n+](Cc3ccccn3)c2)cc1	1.5	14.3	/
COc1ccc(OC)c(NC(=O)c2ccc(Cl)c(S(=O)(=O)Nc3ccc(C)cc3C)c2)c1	/	33.2	/
C[C@H](CO)N1C[C@H](C)[C@H](CN(C)Cc2ccc(C(=O)Nc3ccccc3N)cc2)Oc2ccc(NC(=O)Nc3ccc(F)cc3)cc2CC1=O	-4.4	126.7*	/
O=C(/C=C/c1ccc(O)c(O)c1)O[C@@H]1C[C@](O)(C(=O)O)C[C@@H](O)[C@H]1O	/	16.5	-31.9
Cc1cc(OCC(=O)Nc2ncn[nH]2)c(C)cc1Br	/	9.7	/
Cn1c(SCC(=O)Nc2ccccc2Cl)nnc1-c1cccc([N+](=O)[O-])c1	/	10.3	/
COc1ccc(NC(=O)N(C)C[C@H]2Oc3c(NC(=O)Nc4ccc(C(F)(F)F)cc4)cccc3C(=O)N([C@H](C)CO)C[C@@H]2C)cc1	-5.2	102.6*	-4.4
C[C@H]1CN([C@@H](C)CO)C(=O)Cc2cc(NC(=O)CCCCCC(=O)Nc3ccccc3N)ccc2O[C@@H]1CN(C)Cc1ccc(C(F)(F)F)cc1	1.0	105.9*	/
C[C@@H]1CN([C@@H](C)CO)C(=O)c2cccc(NC(=O)Nc3cccc4ccccc34)c2O[C@H]1CN(C)C(=O)Nc1ccc(C(F)(F)F)cc1	-5.5	44.4	4.1
C[C@@H]1CN([C@@H](C)CO)C(=O)c2cc(NC(=O)Nc3ccc(F)cc3)ccc2O[C@@H]1CN(C)C(=O)Nc1cccc2ccccc12	/	69.3	8.4
C=CCN(CC=C)C(=O)Cc1ccccc1OC	-2.1	30.6	-6.3
